From PubChem BioAssay
NPC1 prom act – activators of NPC1 promoter; hit rate 2.4% among 320,000; Huh7 NPC1 promoter luciferase reporter, 24 h; Potency, µM (highest dose often 9.22 µM), inactives show top-dose activation, hits mostly activators; note: % of control where 0% means no effect; nearly all actives have a fitted effect of over 60% in size
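Luminescence from an NPC1 promoter-driven luciferase reporter in stably transfected Huh7 cells was measured after 24 h compound treatment at 37 °C, followed by 10 min ambient incubation with luciferase detection reagent.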
FLuc modulator – firefly luciferase modulation, counter-screen for miR-21 project | P08659 | purified FLuc, Km substrates, luminescence inhibition | Potency, µM (titrated, usually from 57.5 µM), for inactives: at the top dose activity change, negative = inhibition, most hits filed as inhibitors | hit rate 6.9% among 360,000 | AID 588342;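 note: plate controls were vehicle for no effect and reference inhibitor for full effect; nearly all actives have a fitted effect of over 55% in size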
Target sequence (P08659 whole entry, looked up): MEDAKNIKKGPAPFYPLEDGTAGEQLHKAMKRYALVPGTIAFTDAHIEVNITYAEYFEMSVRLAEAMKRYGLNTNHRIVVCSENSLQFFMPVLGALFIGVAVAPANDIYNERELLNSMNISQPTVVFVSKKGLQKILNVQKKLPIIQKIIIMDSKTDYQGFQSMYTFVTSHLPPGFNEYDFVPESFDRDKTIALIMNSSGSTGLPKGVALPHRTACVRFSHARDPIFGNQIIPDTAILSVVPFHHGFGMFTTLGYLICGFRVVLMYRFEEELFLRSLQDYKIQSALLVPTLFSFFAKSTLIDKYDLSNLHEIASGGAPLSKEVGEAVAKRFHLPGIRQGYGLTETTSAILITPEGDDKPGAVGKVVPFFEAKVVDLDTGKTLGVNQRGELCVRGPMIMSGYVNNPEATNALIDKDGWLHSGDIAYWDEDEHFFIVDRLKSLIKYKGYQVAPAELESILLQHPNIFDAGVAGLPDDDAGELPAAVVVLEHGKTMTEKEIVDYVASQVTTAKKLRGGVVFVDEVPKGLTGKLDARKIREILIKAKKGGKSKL
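Purified P. pyralis luciferase (10nM final) with 10uM D-luciferin and 10uM ATP (Km levels) in 50mM Tris acetate pH 7.5, 10mM Mg acetate, 0.01% Tween-20, 0.05% BSA; qHTS 6-point titration, ~60 µM downward; luminescence read.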
Rab9 promoter act – activates the Rab9 promoter. Huh7 Rab9 promoter-luciferase reporter, luminescence, 24 h. Potency, µM (series often up to 9.22 µM), without a hit: at the highest dose activation, negative = inhibition, usual class: activators. hit rate 2.8% among 320,000. AID 485297; note: % of control where 0% means no effect; nearly all actives have a fitted effect of over 60% in size
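Cell-based reporter: Huh7 stable for Rab9 promoter-driven luciferase, plated in reduced-serum medium with 10% FBS at 1500 cells/well, compound-treated 24 h at 37 °C, luminescence read after 10 min reagent.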
SMN2 splice enh – increases expression of the SMN2 splice variant. HEK293 SMN2-luciferase splicing reporter, luminescence, 30-36 h. hit rate 2.8% among 210,000. Potency, µM (doses to about 46.1 µM), for the others: at the highest dose activity change, positive = activation, usual class: activators; note: % of control where 0% means no effect; nearly all actives have a fitted effect of over 55% in size
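HEK293 cells carry an SMN2 […]–luciferase reporter in which exon 7 inclusion puts luciferase in frame. Cells were plated 10-12 h before compound addition, then incubated 30-36 h at 37C. ONE-Glo luminescence was read; sodium butyrate at 4.5 mM final served as control.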
Luc counter – Kinase-Glo luciferase inhibition (counter-screen); Q27757; Kinase-Glo luciferase, ATP luminescence, 8 min; Potency, µM (highest dose often 38.3 µM), for inactives: at the highest dose activity change, negative = inhibition, most hits filed as inhibitors; hit rate 0.28% among 200,000; AID 1379; note: % is set by controls: 0 for no effect and ±100 for the full control effect; nearly all actives have a fitted effect of over 60% in size
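Luminescence was the read-out, taken after 8-minute incubation at ambient temperature. Luciferase turned over luciferin with 10 uM ATP in imidazole pH 7.2 buffer containing KCl, MgCl2, Tween 20 and BSA.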
ELG1 genotoxic – inducers of genotoxicity in HEK293T ELG1-luciferase cells | HEK293T ELG1-luciferase reporter, luminescence, 16 h | Potency, µM (top dose mostly 46 µM), without a hit: at the top dose activity change, positive = activation, most hits filed as activators | hit rate 1.3% among 330,000 | AID 504466; note: % of control where 0% means no effect; nearly all actives have a fitted effect of over 60% in size
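Genotoxicity was scored as increased ELG1-luciferase reporter signal, measured by ONE-Glo luminescence (30 min, room temperature). Compound or vehicle exposure of the HEK293T reporter cells lasted 16 hr at 37°C.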
* marks the source's active call; other numbers are inactive results; ? = inconclusive; . = not tested or not shown. The list is not random: actives were taken first. Their share in the collection is about 7.5%. Calls come from the whole dose curve; as a rule, active = well fitted curve in the direction sought with a large enough effect; inconclusive = small, poorly fitted or top-dose-only effect, or another doubt; inactive = no such curve, though single readings can be large; an effect the other way counts as inactive or inconclusive. Potency is the fitted concentration of half-maximal effect.

SMILES	NPC1 prom act	FLuc modulator	Rab9 promoter act	SMN2 splice enh	Luc counter	ELG1 genotoxic
O=C(O)c1csc(-c2ccc(Cl)cc2)n1	3.0%	-19.8%	0.6%	10.3%	1.4%	1.0%
O=C(NCc1cccs1)C(=O)NCC1OCCCN1S(=O)(=O)c1ccccc1 (stereo not drawn)	-6.8%	5.2%	0.2%	5.62µM*	-5.6%	-0.5%
O=C(Nc1ccncc1)c1ccccc1F	-2.7%	-2.1%	-1.3%	-8.8%	6.9%	-10.7%
CCCN(C(=O)c1cn(C)c(=O)c2cc(OC)c(OC)cc12)c1ccc(CC)cc1	.	-5.3%	.	.	.	.
O=C(c1cc(-c2ccc3c(c2)OCO3)on1)N1CCN(c2ccc(F)cc2)CC1	-2.0%	15.1µM*	4.3%	-16.9%	1.1%	-0.3%
c1ccc(COc2ccc(-c3csnn3)cc2)cc1	1.78µM*	2.39µM*	2.82µM*	?	-7.3%	25.8%
Cc1ccc(CNC(=O)CSc2ccsc2[N+](=O)[O-])cc1	?	?	1.41µM*	?	-0.3%	?
Cc1cccc(Nc2nc(N)nc(CSC(=S)N3CCOCC3)n2)c1	?	-3.9%	?	.	.	16.6%
O=C(Nc1ccccc1)c1cnc2ccccc2n1	18.5%	12µM*	6.7%	?	-7.7%	?
Nc1c2c(nc3sc4c(c13)CCCC4)-c1ccccc1CC2	0.501µM*	0.135µM*	0.141µM*	.	.	0.731µM*
COC(=O)c1ccccc1NC(=O)c1ccc(-c2ccccc2F)o1	3.16µM*	3.4%	?	5.01µM*	0.6%	?
Cc1ccc(SCc2ccc(C(=O)Nc3ccccc3C(=O)NC(C)C)cc2)cc1	1.9%	3.4%	-1.0%	.	.	9.8%
CC(C)C(=O)NNc1nc2ccccc2s1	?	?	?	?	-1.9%	18.4µM*
O=C(O)c1ccccc1-c1ccccc1C(=O)Nc1nc2ccccc2s1	-4.9%	0.2%	-1.7%	.	.	4.0%
COc1cccc(-c2noc(COc3ccc(C(C)(C)C)cc3)n2)c1	.	-2.4%	.	1.5%	.	.
O=C(Nc1cccc(-c2cn3c(n2)SCC3)c1)c1ccc2ccccc2n1	0.282µM*	3.01µM*	0.398µM*	12.6µM*	-0.3%	?
CCOc1ccc2nc(SCC)[nH]c2c1	?	19µM*	?	3.6%	-5.5%	16.3%
CCCC(=O)Nc1ccc(C(=O)COC(=O)C2=COCCO2)cc1	1.0%	?	22.4%	.	.	3.7%
CCCS(=O)(=O)Nc1cccc(-c2cn3c(n2)SCC3)c1	-1.8%	-1.7%	-0.1%	.	.	-0.2%
CCOc1ccc(C(=O)c2oc3ccccc3c2NC(=O)c2cc(=O)c3ccc(C)cc3o2)cc1	.	0.4%	.	?	.	.
N#Cc1c(NC(=O)/C=C/c2ccco2)sc2c1CCCC2	?	4.78µM*	?	3.55µM*	2.0%	2.91µM*
CC(C)n1nnc(-c2ccc(OCc3ccccc3F)cc2)n1	2.82µM*	6.01µM*	1.58µM*	.	.	?
S=C(N/N=C/c1ccc(Br)cc1)N1CCCCC1	3.98µM*	26.9µM*	0.891µM*	.	.	?
C(=N/Nc1nc(-c2ccccc2)cc(-c2ccccc2)n1)/c1cccnc1	17.6%	2.69µM*	25.5%	2.51µM*	-7.5%	0.7%
O=C(Nc1cccc(NC(=O)c2ccco2)c1)c1ccc2c(c1)OCCO2	3.6%	9.53µM*	13.1%	19.8%	-3.0%	-0.4%
SMILES	NPC1 prom act	FLuc modulator	Rab9 promoter act	SMN2 splice enh	Luc counter	ELG1 genotoxic
O=C(c1nc2ccccc2s1)N1CCSCC1	23.3%	?	?	10.0%	0.3%	18.4µM*
Cc1nc(/C(N)=N/OC(=O)c2cccc(Cl)c2)c(C(F)(F)F)o1	0.6%	?	-5.5%	.	.	-0.9%
Cc1oc(-c2cc(F)cc(F)c2)nc1CN1CCN(C(=O)c2ccco2)CC1	-6.0%	-1.2%	0.2%	.	.	-2.4%
Cc1ccc(C)c(S(=O)(=O)NC(C)C(=O)Nc2ccc(-c3nc4ccccc4s3)cc2)c1 (stereo not drawn)	3.55µM*	7.57µM*	3.16µM*	5.3%	-3.7%	?
O=C(NC1CCCCCC1)c1cccc(N2CCCC2=O)c1	3.55µM*	15.1µM*	2.24µM*	7.08µM*	-8.3%	?
CCOC(=O)C1CCN(C(=O)CNC(=O)c2nn(-c3ccc(OC)cc3OC)c(=O)c3ccccc23)CC1	4.1%	9.53µM*	13.0%	.	.	9.5%
Nc1ccc(-c2nc3cc([N+](=O)[O-])ccc3o2)cc1	1.41µM*	2.13µM*	1.12µM*	.	.	14.5%
CCCCNc1c(-c2ccc(SC(C)CC)cc2)nc2ccccn12 (stereo not drawn)	3.55µM*	1.35µM*	3.55µM*	.	.	-6.7%
Cc1ccc(C(=O)O)cc1-c1ccc(C=C2C(=O)c3ccccc3C2=O)o1	-0.1%	16.9µM*	-4.4%	15.6%	-2.0%	-0.4%
Cc1nc2ccc(C(=O)Nc3cccc([N+](=O)[O-])c3)cc2s1	?	?	?	?	1.2%	12.2%
CCOC(=O)CNC(=O)c1ccc2c(c1)OCCO2	?	19µM*	?	17.7%	-9.8%	?
CC(C)n1cc(CN2CCC(n3nccc3NC(=O)C3CCCC3)CC2)cn1	0.0%	1.4%	14.1%	.	.	-3.6%
Cc1csc(SC(C)C(=O)Nc2ccccc2C)n1 (stereo not drawn)	0.2%	-0.6%	-2.9%	.	.	0.3%
COCOc1cc(OC)ccc1C(=O)/C=C/c1ccc2c(c1)OCO2	.	.	.	11.6%	-5.8%	.
COc1ccc(CNC(=O)C(C)Sc2nc3ccccc3c(=O)n2CC2CCCO2)cc1 (stereo not drawn)	-8.5%	6.8%	-7.1%	.	.	3.0%
CCOC(=O)c1csc(NC(=O)c2cc3ccccc3o2)n1	?	3.38µM*	?	.	.	?
N/C(=N\OC(=O)Cc1cccs1)c1ccc(Br)cc1	-1.7%	19µM*	15.9%	2.0%	-1.5%	?
CCCCN(C(=O)Cc1cccs1)c1nnc(-c2cccnc2)s1	?	19µM*	28.0%	20µM*	-1.6%	16.0%
CN1CCc2c(sc3c2C(=O)NC(c2ccccn2)N3)C1 (stereo not drawn)	12.3%	-17.4%	8.1%	12.9%	-3.1%	3.0%
CC(C)c1ccc(OCc2ccc(C(=O)N(C)C)o2)cc1	2.82µM*	23.9µM*	1.58µM*	.	.	10.3µM*
COc1ccc(NC2=C(C)C(=O)CC2)cc1	-3.5%	3.2%	0.6%	?	-6.5%	18.4µM*
COc1ccc(C2NC(=O)C(C#N)=C(S)N2c2cccc(C)c2)cc1OC (stereo not drawn)	-9.1%	?	-7.6%	-3.3%	0.3%	-1.5%
CCCCn1c(NCc2cc(Cl)ccc2O)nc2ccccc21	.	-1.3%	.	.	.	.
CC(=O)c1cc2c(cc1NS(=O)(=O)c1cccc(C(=O)O)c1)OCO2	1.2%	1.7%	-1.7%	.	.	2.5%
Cc1ccc2nc(-c3ccc(NS(=O)(=O)c4ccc(F)c(F)c4)cc3)sc2c1	2.82µM*	1.2µM*	1.58µM*	?	-2.7%	?
